# D2 ag-1 – agonists of human D2 dopamine receptor (beta-arrestin); P14416; DiscoveRx PathHunter D2 beta-arrestin, luminescence, 90 min; 100% = 57 uM dopamine signal; activation, % (concentration not given with the values); actives 0.084% (n = 360,000); AID 624465; in the data active = activation above about 40%; inconclusive = between about 15% and that limit
# Target sequence (P14416 whole entry, looked up): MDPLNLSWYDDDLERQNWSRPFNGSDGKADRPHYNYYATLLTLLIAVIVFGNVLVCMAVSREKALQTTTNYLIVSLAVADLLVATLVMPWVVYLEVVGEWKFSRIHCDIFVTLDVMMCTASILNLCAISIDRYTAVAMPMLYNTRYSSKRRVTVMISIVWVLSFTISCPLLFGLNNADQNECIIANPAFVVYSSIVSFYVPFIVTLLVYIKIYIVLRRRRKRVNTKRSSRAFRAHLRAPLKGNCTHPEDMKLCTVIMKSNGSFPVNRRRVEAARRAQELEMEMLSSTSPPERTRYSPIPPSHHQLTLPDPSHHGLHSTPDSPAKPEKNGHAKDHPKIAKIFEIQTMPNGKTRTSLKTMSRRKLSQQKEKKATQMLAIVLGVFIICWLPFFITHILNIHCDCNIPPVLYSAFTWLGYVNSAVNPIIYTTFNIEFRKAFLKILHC
#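 Agonist mode: compounds alone added to overnight-plated D2 PathHunter cells for 90 min at 37 C, with 57 uM final dopamine (EC100) defining full response. Beta-arrestin recruitment detected by chemiluminescent reagent, read after 1 h at ambient temperature.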
# D2 antagonist – antagonizes the human D2 dopamine receptor. P14416. HEK293 TREx D2 cells, calcium flux, dopamine EC80. inhibition, % at 10 µM. actives 2% (n = 340,000). AID 485344; in the data active = inhibition above about 30%; inactive = below that, where a call was filed; also: 0% is about no effect
#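 Measurement of antagonist activity uses fluorescent calcium dye in inducible HEK293 T-REx D2 cells: 10 s baseline, compound addition with 180 s read, EC80 dopamine addition with a further 180 s read.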
# D2 ag-2 – agonists of human D2 dopamine receptor; P14416; AID 485358; actives 0.53% (n = 340,000); HEK293 T-REx D2 cells, calcium flux agonist mode; activation, % at 2 µM;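 active = activation over 3 SD above normal in the single-dose calcium agonist read, cut at about 30% in these data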; also: 0% is about no effect
#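 Tetracycline-induced HEK293 T-REx cells with force-coupled D2 receptor, plated overnight at 30 C, loaded with no-wash calcium dye. After a 10 s baseline, compound was pin-added and calcium flux read kinetically for 180 s; calcium rises flagged agonists.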
# D2 PAM-1 – positive allosteric modulators of human D2 dopamine receptor; DiscoveRx D2 beta-arrestin cells, luminescence, 90 min; 100% = 57 uM dopamine signal; actives 0.23% (n = 360,000); P14416; potentiation, % (test concentration not listed); in the data active = potentiation above about 50%; inconclusive = mostly about 30% to 49%
#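 PathHunter beta-arrestin assay in DiscoveRx D2 cells. Compounds were added with an EC20 of dopamine (50 nM final) for 90 min at 37 deg C. Luminescence was read 1 h after detection reagent, with 57 uM dopamine as the EC100 control.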
# D2 PAM-2 – positive allosteric modulators of human D2 dopamine receptor. P14416. HEK293 T-REx D2, calcium flux, EC20 dopamine potentiation. potentiation, % at 10 µM. actives 0.34% (n = 340,000). AID 485347;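 active = potentiation over 3 SD above the plate norm, cut at about 30% in these data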; also: 0% is about no effect
#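 Tetracycline-induced Hek293 Trex D2 cells, force-coupled to calcium, loaded with no-wash calcium dye. Compound added with 180 s kinetic read for agonism, then EC20 dopamine and a further 180 s read for potentiation.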
# D3 ag – D3 receptor agonism confirmed, beta-arrestin readout; shares compounds with D2 ag-2; DiscoveRx D3 beta-arrestin cells, luminescence, 90 min; Potency, µM (highest dose often 76.9 µM), for inactives: at the highest dose activation, usual class: activators; actives 4% (n = 2,300); AID 720506;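 also: potency is read from the fitted curve at half-maximal effect; 100% = dopamine control response; nearly all actives have a fitted effect of over 70% in size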
# D2 ag-3 – counter-screen for D3 agonists: human D2 dopamine receptor agonism | Potency, µM (doses to about 76.9 µM), for the others: top-dose activation, hits mostly activators | shares compounds with D2 ag-2 | DiscoveRx PathHunter D2 beta-arrestin, luminescence, 90 min; response scale: percent relative to full dopamine signal | actives 5.9% (n = 2,300); also: potency is read from the fitted curve at half-maximal effect; % of control where 0% means no effect; nearly all actives have a fitted effect of over 70% in size
# * hit, by the source's call; ? = inconclusive; . = not tested or not shown. Only some compounds are listed: those with a hit (about 2.4% of all), similar ones and a draw of the others. Unless noted, calls follow the shape of the dose curve; as a rule, active = well fitted activation curve with a large enough effect; inconclusive = small, poorly fitted or top-dose-only effect; inactive = flat fitted curve, though single readings scatter.
SMILES,D2 ag-1,D2 antagonist,D2 ag-2,D2 PAM-1,D2 PAM-2,D3 ag,D2 ag-3
O=c1[nH]cnc2sc3c(c12)CN(Cc1ccccc1)CC3,?,74*,78*,18,-22,-5%,-1%
Cc1cccc2sc(NNC(=O)C3COc4ccccc4O3)nc12 (stereo not given),7,10,-1,5,-2,.,.
CCOc1ccc(CCNC(=O)c2sc3nc4n(c(=O)c3c2C)CCCC4)cc1OCC,.,.,4,.,-7,.,.
CCOC(=O)CCCSc1nnc(CCCCCN2C(=O)c3cccc4cccc(c34)C2=O)o1,-2,-1,0,1,8,.,.
CCCCN(C)CCCNC(=O)CC1Oc2ccccc2NC1=O (stereo not given),1,62*,85*,26,-25,?,?
Cc1cc(C)nc(NC(=S)Nc2cccc(F)c2)c1,-6,-1,0,-7,-8,.,.
CNC(=O)c1c(NC(=O)c2nc(SCc3ccc(C)cc3)ncc2Cl)sc2c1CCCC2,.,.,1,.,-8,.,.
COc1ccc(NC(=O)Cn2cc(C(=O)c3ccccc3OC)c(=O)c3ccc(C)nc32)cc1OC,.,.,0,.,.,.,.
Cc1c(Cl)cccc1NC(=O)CCS(=O)(=O)c1cccc2nsnc12,.,.,1,.,-15,.,.
CCOC(=O)c1c(Nc2ccccc2N)cc(C)nc1C,1,9,0,9,-1,.,.
O=C(Cn1nc2c(cc1=O)CCCC2)NCc1ccccc1Cl,.,.,2,.,8,.,.
CCN(CC)S(=O)(=O)c1ccc2c(c1)c(=O)c(C(=O)N(C)Cc1ccccc1)cn2C,.,.,0,.,7,.,.
COC(=O)c1ccc2c(=O)n(CCCCCC(=O)NCc3ccc(Cl)cc3)c(=O)[nH]c2c1,.,.,26,.,.,.,.
CCOc1cc(CNC(=O)c2ccccc2NC(=O)c2nsc3ccccc23)ccc1OC,.,.,0,.,15,.,.
Cc1ccc2c(CC(=O)N3CCN(c4cccc(Cl)c4)CC3)coc2c1C,.,.,0,.,-2,.,.
Cc1cc(C(=O)OCC(=O)Nc2cc(S(=O)(=O)N(C)C)ccc2Cl)c2ccccc2n1,-1,10,0,-6,-14,.,.
COc1ccccc1CNC(=O)C1CCCN(c2nc3ccccc3n3cccc23)C1 (stereo not given),.,.,1,.,0,.,.
c1ccc2c(c1)CCN(Cc1nnnn1Cc1ccc3c(c1)OCO3)C2,?,24,68*,16,-24,2%,?
Cn1c(N2CCN(c3ccccn3)CC2)nc2c1c(=O)n(Cc1ccc(Cl)cc1)c(=O)n2C,5,49*,47*,-7,-10,18%,?
CC1(C)Cc2c(sc3nc[nH]c(=O)c23)CO1,0,19,-1,3,6,.,.
CCCn1c2ccccc2c2cnn(CC(=O)OC)c(=O)c21,-3,-9,41*,-12,3,1%,-1%
CC(C)(C)OC(=O)N1CCC(CNC(=O)c2ccc(F)cc2)CC1,3,5,32*,-4,-20,-6%,1%
O=C(O)CCc1ccc(-c2ccccc2)n1CC(=O)Nc1ccccc1C(F)(F)F,.,.,0,.,-15,.,.
CCc1ccccc1N(C)C(=O)c1cc2c(Cl)nc3ccc(C)cc3c2s1,.,.,-1,.,5,.,.
Cc1ccc2[nH]cc(C(=O)CN3CCN(c4ccccn4)CC3)c2c1,2,34*,19,-42,-28,10%,4%
SMILES,D2 ag-1,D2 antagonist,D2 ag-2,D2 PAM-1,D2 PAM-2,D3 ag,D2 ag-3
CCN(c1cccc(C)c1)S(=O)(=O)c1nnc(NC(=O)c2ccccc2Cl)s1,.,.,0,.,-3,.,.
COc1ccc(-c2noc(-c3ccccc3NC(=O)c3cc(OC)c(OC)c(OC)c3)n2)cc1,.,.,1,.,1,.,.
COCc1cc(=O)n2c([nH]c3ccccc32)c1C#N,1,37*,0,-1,10,22%,6%
COc1ccc(N(CC(=O)NCCOc2ccccc2)S(=O)(=O)c2ccc(C)cc2)cc1,0,-9,26,-11,-4,-1%,14%
CC(C)C(C(=O)Nc1ccc(N2CCOCC2)cc1)N1C(=O)c2ccccc2C1=O (stereo not given),1,19,0,16,2,4%,4%
CCOC(=O)c1scc(-c2ccc(C)cc2)c1S(=O)(=O)Nc1cccc(CC)c1,.,.,0,.,7,.,.
Cc1cccc(N2CCN(c3ccc(C(=O)O)cc3NC(=O)c3cccc(Cl)c3)CC2C)c1 (stereo not given),.,.,0,.,11,.,.
CN(Cc1ccon1)C(=O)C1CCN(C2CCN(CCCc3ccccc3)CC2)CC1,0,20,49*,-13,-11,-4%,24%
Cc1ccc(Cn2nnc3c(=O)[nH]c(C4CCCN(S(=O)(=O)c5ccc(F)cc5)C4)nc32)cc1 (stereo not given),-2,-19,0,-4,.,.,.
COc1ccc(C(=O)NCCCn2ccnc2)cc1,-2,-7,0,21,2,.,.
CN1/C(=C/C=C(/C#N)C(N)=O)C(C)(C)c2ccccc21,-7,.,.,-19,.,.,.
COc1ccc(NC(=O)CSCC(=O)Nc2ccc(S(=O)(=O)N3CCOCC3)cc2)cc1,2,4,0,0,-4,1%,4%
CCOc1ccccc1C(=O)Nc1nc2c(s1)CC(C)CC2 (stereo not given),.,.,-1,.,-7,.,.
FC(F)Sc1ccc(NC(=S)NC2CCCCC2)cc1,0,-17,8,-21,-4,.,.
COc1ccc(C(=O)CN2CCN(c3ncccn3)CC2)cc1,14,39*,80*,-4,-33,26%,27%
CC(C)(C)c1ccc(C(=O)NC2(C(F)(F)F)C(=O)Nc3c2c(=O)[nH]c(=O)n3-c2ccccc2)cc1 (stereo not given),.,.,.,.,-4,.,.
COc1ccc(-c2cnc(C)o2)cc1S(=O)(=O)Nc1ccc(C)c(F)c1,.,.,1,.,7,.,.
Cc1cccn2c(=O)c(C(=O)N3CCN(c4ccc(Cl)cc4)CC3)cnc12,.,.,0,.,-10,.,.
COc1cccc(CNc2ncnc3ccc(-c4c(C)noc4C)cc23)c1,.,9,0,.,-1,12%,18%
CC1Cc2ccccc2N1C(=O)CSc1nnc(-c2ccccc2Cl)o1 (stereo not given),.,.,-1,.,8,.,.

# High-throughput results: PubChem, National Center for Advancing Translational Sciences (NCATS)
